Common to all, as to test: DAPPL (digital affinity profiling via proximity ligation, sequencing); 10 mM Tris-HCl pH 7.5, 50 mM NaCl, 1 mM DTT, 4% glycerol, room temperature, 30 min; GST-TFs on glutathione beads, 16-mer random dsDNA library, 0.1% formaldehyde crosslink after washing; high values mean tight binding
The target of one experiment is SPI1 (Homo sapiens, UniProt P17947 1-270). Conditions: protein: recombinant; tags: N-terminal GST; dsDNA, one strand shown. The gist of the method:
(§1)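 Human transcription factors were made in yeast as GST fusions, captured on glutathione beads and barcoded with DNA. With a tag-only sample included, the pool was incubated with 200 nmole of a random double-stranded 16-mer DNA library in Tris/NaCl/DTT/glycerol buffer at room temperature for 30 min, then crosslinked with 0.1% formaldehyde after washing, ligated by proximity, amplified and sequenced. For binding signal, each hexamer's read frequency for a factor is divided by its frequency for the tag-only sample.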

In another experiment the target is HSF1 (Homo sapiens, UniProt Q00613 1-529). To be noted: protein: recombinant; tags: N-terminal GST; chain copies: 3; dsDNA, one strand shown. An outline of the steps:
as §1

The target of the next experiment is T1, SPIC (Homo sapiens, UniProt Q8N5J4 1-248).
T1 sequence: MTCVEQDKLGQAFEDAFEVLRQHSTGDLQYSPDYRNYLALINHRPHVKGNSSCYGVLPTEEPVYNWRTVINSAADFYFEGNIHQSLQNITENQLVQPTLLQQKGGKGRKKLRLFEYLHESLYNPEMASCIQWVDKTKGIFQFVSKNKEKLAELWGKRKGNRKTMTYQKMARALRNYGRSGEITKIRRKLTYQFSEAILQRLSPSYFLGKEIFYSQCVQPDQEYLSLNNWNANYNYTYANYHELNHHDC
To be noted: protein: recombinant; tags: N-terminal GST; dsDNA, one strand shown. An outline of the steps:
as §1

The next experiment addresses CRX (Homo sapiens, UniProt O43186 1-299). Conditions: protein: recombinant; tags: N-terminal GST; dsDNA, one strand shown. An outline of the steps: as §1
The next experiment concerns the target T2, ERF (Homo sapiens, UniProt P50548 1-548).
T2 sequence: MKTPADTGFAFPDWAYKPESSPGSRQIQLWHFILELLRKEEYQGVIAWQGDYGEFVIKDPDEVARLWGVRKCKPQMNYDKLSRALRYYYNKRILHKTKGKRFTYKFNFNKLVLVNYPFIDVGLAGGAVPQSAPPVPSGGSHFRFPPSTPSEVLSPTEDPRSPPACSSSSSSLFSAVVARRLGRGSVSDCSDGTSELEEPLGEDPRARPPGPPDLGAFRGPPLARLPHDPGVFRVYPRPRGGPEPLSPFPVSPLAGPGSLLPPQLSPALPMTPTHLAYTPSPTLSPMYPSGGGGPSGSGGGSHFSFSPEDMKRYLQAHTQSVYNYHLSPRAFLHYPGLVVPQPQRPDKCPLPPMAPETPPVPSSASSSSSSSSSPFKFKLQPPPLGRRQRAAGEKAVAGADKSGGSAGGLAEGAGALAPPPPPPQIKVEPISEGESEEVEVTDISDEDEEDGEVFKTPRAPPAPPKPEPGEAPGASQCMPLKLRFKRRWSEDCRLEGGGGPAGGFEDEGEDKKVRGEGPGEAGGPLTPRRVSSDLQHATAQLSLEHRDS
To be noted: protein: recombinant; tags: N-terminal GST; dsDNA, one strand shown. An outline of the steps: as §1

A further experiment deals with T3, ETV7 (Homo sapiens, UniProt Q9Y603 1-341).
T3 sequence: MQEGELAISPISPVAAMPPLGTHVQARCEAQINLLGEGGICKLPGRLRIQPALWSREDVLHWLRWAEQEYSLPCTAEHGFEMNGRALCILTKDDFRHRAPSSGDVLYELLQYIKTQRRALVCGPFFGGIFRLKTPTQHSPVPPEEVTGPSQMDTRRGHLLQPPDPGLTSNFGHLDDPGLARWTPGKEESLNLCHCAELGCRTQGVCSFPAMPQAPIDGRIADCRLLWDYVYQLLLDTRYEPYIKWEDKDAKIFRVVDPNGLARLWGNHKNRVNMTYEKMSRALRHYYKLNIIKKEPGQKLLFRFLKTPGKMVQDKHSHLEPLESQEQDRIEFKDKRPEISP
Conditions: protein: recombinant; tags: N-terminal GST; dsDNA, one strand shown. An outline of the steps: as §1

In the next experiment the target is T4, EHF (Homo sapiens, UniProt Q9NZC4 1-300).
T4 sequence: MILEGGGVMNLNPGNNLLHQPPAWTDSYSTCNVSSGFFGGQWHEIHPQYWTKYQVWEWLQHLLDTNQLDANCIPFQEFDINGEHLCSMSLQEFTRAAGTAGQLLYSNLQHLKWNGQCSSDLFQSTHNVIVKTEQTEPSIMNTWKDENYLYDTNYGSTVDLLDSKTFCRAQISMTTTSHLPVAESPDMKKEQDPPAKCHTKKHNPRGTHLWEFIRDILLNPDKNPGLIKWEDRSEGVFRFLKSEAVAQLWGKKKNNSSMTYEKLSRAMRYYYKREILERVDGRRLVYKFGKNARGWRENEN
To be noted: protein: recombinant; tags: N-terminal GST; dsDNA, one strand shown. An outline of the steps:
as §1

Another experiment deals with T5, ELK3 (Homo sapiens, UniProt P41970 1-407).
T5 sequence: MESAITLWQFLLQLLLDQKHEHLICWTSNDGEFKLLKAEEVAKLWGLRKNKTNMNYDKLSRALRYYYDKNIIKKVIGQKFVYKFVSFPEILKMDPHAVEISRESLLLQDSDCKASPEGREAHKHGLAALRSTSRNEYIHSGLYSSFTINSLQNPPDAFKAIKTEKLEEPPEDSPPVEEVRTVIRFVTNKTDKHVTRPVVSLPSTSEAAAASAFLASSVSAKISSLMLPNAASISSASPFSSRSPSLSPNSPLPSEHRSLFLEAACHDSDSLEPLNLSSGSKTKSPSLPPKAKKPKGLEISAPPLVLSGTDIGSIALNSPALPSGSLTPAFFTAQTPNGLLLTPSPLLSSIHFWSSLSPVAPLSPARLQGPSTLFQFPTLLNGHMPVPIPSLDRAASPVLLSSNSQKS
Conditions: protein: recombinant; tags: N-terminal GST; dsDNA, one strand shown. An outline of the steps:
as §1

Another experiment deals with ELF4 (Homo sapiens, UniProt Q99607 1-663). Conditions: protein: recombinant; tags: N-terminal GST; dsDNA, one strand shown. The gist of the method: as §1
A further experiment concerns the target T6, ELK4 (Homo sapiens, UniProt P28324-2 1-405).
T6 sequence: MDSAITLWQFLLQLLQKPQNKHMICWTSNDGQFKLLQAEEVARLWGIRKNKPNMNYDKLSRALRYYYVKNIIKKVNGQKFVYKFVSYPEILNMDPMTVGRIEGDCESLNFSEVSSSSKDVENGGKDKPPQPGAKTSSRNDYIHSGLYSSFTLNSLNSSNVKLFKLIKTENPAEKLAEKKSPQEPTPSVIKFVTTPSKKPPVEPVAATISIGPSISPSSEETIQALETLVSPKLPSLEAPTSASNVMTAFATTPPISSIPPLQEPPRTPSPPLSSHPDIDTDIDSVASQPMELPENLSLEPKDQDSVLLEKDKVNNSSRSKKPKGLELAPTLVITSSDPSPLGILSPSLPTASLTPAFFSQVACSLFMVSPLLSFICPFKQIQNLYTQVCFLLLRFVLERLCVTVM
Conditions: protein: recombinant; tags: N-terminal GST; dsDNA, one strand shown. An outline of the steps: as §1

Another experiment has as its target T7, ELF3 (Homo sapiens, UniProt P78545 1-371).
T7 sequence: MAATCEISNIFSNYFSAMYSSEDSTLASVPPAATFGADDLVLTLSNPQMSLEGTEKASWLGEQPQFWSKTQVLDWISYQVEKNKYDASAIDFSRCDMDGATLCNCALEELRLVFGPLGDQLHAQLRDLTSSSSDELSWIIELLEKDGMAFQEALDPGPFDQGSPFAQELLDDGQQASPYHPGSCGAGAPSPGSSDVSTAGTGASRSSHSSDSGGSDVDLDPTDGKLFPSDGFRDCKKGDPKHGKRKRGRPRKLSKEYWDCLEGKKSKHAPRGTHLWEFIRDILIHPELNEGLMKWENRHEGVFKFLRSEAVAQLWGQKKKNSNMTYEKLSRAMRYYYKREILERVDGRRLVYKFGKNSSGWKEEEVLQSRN
Conditions: protein: recombinant; tags: N-terminal GST; dsDNA, one strand shown. An outline of the steps: as §1

Another experiment concerns the target T8, ETV3L (Homo sapiens, UniProt Q6ZN32 1-361).
T8 sequence: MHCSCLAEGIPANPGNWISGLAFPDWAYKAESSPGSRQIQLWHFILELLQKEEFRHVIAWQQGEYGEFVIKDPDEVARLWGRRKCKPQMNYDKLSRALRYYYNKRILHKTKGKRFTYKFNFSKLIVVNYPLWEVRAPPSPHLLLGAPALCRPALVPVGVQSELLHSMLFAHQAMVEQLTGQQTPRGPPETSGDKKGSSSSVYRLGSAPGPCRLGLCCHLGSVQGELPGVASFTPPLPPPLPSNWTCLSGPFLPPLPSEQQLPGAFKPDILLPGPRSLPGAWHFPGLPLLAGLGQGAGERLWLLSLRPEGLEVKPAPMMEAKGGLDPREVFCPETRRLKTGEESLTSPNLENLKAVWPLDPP
Conditions: protein: recombinant; tags: N-terminal GST; dsDNA, one strand shown. An outline of the steps: as §1

Another experiment addresses T9, ETV3 (Homo sapiens, UniProt P41162-2 1-143).
T9 sequence: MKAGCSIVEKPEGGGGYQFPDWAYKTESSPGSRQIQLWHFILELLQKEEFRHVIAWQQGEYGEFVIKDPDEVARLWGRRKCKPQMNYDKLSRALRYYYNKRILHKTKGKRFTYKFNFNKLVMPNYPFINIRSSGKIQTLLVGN
To be noted: protein: recombinant; tags: N-terminal GST; dsDNA, one strand shown. An outline of the steps: as §1

The target in a further experiment is T10, ELF5 (Homo sapiens, UniProt Q9UKW6-2 1-255).
T10 sequence: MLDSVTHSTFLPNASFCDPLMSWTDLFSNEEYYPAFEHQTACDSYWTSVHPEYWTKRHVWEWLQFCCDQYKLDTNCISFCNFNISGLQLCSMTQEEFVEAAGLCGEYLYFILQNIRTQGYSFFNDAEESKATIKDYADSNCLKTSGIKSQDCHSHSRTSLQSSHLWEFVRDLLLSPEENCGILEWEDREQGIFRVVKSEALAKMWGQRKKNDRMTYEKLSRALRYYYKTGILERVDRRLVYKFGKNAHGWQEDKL
To be noted: protein: recombinant; tags: N-terminal GST; dsDNA, one strand shown. The gist of the method: as §1

The record followed here is article PMC7862700, “An all-to-all approach to the identification of sequence-specific readers for epigenetic DNA modifications on cytosine”.

CRX, sequence (O43186 whole entry): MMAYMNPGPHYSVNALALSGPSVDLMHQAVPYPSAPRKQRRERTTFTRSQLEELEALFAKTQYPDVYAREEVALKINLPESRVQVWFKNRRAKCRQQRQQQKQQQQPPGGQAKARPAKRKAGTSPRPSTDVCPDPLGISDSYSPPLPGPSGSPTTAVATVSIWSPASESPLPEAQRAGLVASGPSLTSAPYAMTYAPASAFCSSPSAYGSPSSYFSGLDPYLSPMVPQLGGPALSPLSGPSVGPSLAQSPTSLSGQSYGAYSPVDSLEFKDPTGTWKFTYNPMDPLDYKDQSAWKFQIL
HSF1, sequence (Q00613 whole entry): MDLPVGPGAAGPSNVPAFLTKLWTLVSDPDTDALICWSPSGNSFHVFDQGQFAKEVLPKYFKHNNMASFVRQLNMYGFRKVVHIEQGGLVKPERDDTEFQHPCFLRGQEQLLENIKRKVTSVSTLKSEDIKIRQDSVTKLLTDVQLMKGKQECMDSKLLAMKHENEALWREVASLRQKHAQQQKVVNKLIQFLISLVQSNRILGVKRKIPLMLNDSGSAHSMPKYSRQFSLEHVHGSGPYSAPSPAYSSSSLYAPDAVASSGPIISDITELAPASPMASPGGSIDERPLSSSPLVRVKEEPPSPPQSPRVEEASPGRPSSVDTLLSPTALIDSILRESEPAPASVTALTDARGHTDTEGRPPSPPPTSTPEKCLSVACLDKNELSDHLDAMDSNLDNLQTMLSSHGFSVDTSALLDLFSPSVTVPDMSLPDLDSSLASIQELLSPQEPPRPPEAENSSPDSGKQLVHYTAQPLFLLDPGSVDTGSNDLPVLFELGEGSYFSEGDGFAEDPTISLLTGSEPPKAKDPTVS
ELF4, sequence (Q99607 whole entry): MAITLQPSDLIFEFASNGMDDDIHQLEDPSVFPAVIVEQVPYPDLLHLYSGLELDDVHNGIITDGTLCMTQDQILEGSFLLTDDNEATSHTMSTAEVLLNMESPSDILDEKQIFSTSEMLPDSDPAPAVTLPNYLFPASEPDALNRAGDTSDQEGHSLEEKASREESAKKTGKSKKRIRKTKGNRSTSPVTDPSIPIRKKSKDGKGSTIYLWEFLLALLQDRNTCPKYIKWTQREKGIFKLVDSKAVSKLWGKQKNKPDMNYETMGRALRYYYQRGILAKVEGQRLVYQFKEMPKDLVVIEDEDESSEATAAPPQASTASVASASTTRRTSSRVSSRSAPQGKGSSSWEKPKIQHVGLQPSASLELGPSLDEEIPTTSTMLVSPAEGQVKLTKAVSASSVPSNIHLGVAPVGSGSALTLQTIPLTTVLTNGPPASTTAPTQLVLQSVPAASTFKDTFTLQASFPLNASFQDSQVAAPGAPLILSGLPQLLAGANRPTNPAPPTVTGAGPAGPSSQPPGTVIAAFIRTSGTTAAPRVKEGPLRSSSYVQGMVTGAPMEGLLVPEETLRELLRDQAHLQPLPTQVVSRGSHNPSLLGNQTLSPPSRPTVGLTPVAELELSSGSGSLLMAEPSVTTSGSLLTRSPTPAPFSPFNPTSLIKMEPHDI

For TCGAAA, the binding signal with SPI1 is 1.02 fold enrichment (6-mer frequency, TF over GST control); with HSF1 it was 2.08 fold enrichment (6-mer frequency, TF over GST control); with SPIC, 1.06 fold enrichment (6-mer frequency, TF over GST control); with CRX, 1.16 fold enrichment (6-mer frequency, TF over GST control); with ERF it was 1.01 fold enrichment (6-mer frequency, TF over GST control); with ETV7, 1.05 fold enrichment (6-mer frequency, TF over GST control).

As for CCAGCT, the binding signal with EHF was 1.06 fold enrichment (6-mer frequency, TF over GST control); with ELK3 it was 1.02 fold enrichment (6-mer frequency, TF over GST control); with HSF1, 1.03 fold enrichment (6-mer frequency, TF over GST control); in the experiment with ELF4 it was 1.02 fold enrichment (6-mer frequency, TF over GST control); in the experiment with ELK4, 1.14 fold enrichment (6-mer frequency, TF over GST control); with ELF3 it was 1.04 fold enrichment (6-mer frequency, TF over GST control). Also, the binding signal in the experiment with CRX is 1.1 fold enrichment (6-mer frequency, TF over GST control); with ERF, 1.01 fold enrichment (6-mer frequency, TF over GST control); in the experiment with ETV3L it was 1.03 fold enrichment (6-mer frequency, TF over GST control); with ETV3, 1 fold enrichment (6-mer frequency, TF over GST control).

On to AGATAT, for which the binding signal in the experiment with ELK3 was 1 fold enrichment (6-mer frequency, TF over GST control); with HSF1 it was 1.1 fold enrichment (6-mer frequency, TF over GST control); with ELK4, 1.04 fold enrichment (6-mer frequency, TF over GST control); with CRX, 1.06 fold enrichment (6-mer frequency, TF over GST control); with ELF5, 1.06 fold enrichment (6-mer frequency, TF over GST control).
